Source: PubChem BioAssay (NCATS)
A number with no mark means an inactive call. Inconclusive results are not listed. Where a call stands in place of a potency, no number is given. The source made the active and inactive calls. Unless noted, calls come from the whole dose curve; as a rule, active = well fitted curve in the direction sought with a large enough effect; inconclusive = small, poorly fitted or top-dose-only effect, or another doubt; inactive = no such curve, though single readings can be large; an effect the other way counts as inactive or inconclusive.

Legend:
[1] = Primary qHTS for small molecule stabilizers of the endoplasmic reticulum resident proteome: Secreted ER Calcium Modulated Protein (SERCaMP) assay (AID 1508630)
Procedure, shortened: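 The SH-SY5Y reporter protocol was run at 3 concentrations up to 38.3 uM (primary) or 11 concentrations (follow-up): 16 h compound, 100 nM thapsigargin for 4 h, then extracellular luciferase luminescence.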

[2] = target: Cytochrome P450 2D6 (Homo sapiens) (UniProt P10635); assay: Cytochrome P450 family 2 subfamily D member 6 (CYP2D6) small molecule antagonists: luciferase biochemical (cell-free) qHTS assay (AID 1645840; active = well fitted curve in the direction sought with a large enough effect in the repeat runs; an effect the other way counts as inactive or inconclusive; note: nearly all actives have a fitted effect of over 55% in size)
Sequence of Cytochrome P450 2D6 (Homo sapiens) (P10635 whole entry, looked up): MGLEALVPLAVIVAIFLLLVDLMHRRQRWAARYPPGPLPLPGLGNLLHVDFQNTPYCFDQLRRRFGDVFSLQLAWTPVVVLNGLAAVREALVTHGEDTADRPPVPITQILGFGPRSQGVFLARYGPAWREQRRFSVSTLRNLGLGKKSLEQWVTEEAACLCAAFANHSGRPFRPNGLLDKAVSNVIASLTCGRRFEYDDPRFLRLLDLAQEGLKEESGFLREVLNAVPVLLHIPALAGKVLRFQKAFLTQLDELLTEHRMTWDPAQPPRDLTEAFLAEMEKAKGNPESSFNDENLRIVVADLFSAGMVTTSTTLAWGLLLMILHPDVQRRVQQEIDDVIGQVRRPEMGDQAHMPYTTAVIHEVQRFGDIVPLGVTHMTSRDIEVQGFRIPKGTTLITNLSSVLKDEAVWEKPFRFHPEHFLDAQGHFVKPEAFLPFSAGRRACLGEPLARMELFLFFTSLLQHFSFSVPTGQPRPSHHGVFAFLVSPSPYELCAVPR
Procedure, shortened: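 P450-Glo CYP2D6 system: proluciferin substrate converted by enzyme to luciferin, read by luminescence proportional to activity. Enzyme-substrate mix with compound 10 min at room temperature, then NADPH regeneration 1 h before detection reagent.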

[3] = target: Cytochrome P450 2C9 (Homo sapiens) (UniProt P11712); assay: Cytochrome P450 family 2 subfamily C member 9 (CYP2C9) small molecule antagonists: luciferase biochemical (cell-free) qHTS assay (AID 1645842; active = well fitted curve in the direction sought with a large enough effect in the repeat runs; an effect the other way counts as inactive or inconclusive; note: nearly all actives have a fitted effect of over 55% in size)
Sequence of Cytochrome P450 2C9 (Homo sapiens) (P11712 whole entry, looked up): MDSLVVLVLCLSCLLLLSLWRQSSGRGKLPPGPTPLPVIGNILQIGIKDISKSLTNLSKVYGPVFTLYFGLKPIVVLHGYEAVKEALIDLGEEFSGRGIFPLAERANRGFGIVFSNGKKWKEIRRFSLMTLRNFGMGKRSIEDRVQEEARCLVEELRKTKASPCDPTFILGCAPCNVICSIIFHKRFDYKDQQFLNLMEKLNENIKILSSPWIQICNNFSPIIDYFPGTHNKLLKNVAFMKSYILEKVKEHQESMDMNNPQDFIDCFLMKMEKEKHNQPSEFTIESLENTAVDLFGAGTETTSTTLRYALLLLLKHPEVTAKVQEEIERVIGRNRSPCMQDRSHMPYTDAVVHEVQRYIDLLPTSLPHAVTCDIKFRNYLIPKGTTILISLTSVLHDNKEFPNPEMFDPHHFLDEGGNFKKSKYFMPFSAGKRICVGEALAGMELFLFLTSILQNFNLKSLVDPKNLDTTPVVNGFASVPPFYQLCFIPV
Procedure, shortened: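 P450-Glo CYP2C9 system: proluciferin substrate with enzyme in mix containing 0.4% BSA, 10 min at room temperature, then NADPH regeneration solution added and incubated 1 h at 37C. Detection reagent stopped reaction; luminescence read after 20 min as RLU.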

[4] = target: Rap guanine nucleotide exchange factor 3 (Homo sapiens) (UniProt O95398); assay: Counterscreen qHTS for antagonist of cAMP-regulated guanine nucleotide exchange factor 3 (EPAC1) (AID 1645888);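 note: fluorescence loss as bound BODIPY-GDP is released from Rap1B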
Sequence of Rap guanine nucleotide exchange factor 3 (Homo sapiens) (O95398 whole entry, looked up): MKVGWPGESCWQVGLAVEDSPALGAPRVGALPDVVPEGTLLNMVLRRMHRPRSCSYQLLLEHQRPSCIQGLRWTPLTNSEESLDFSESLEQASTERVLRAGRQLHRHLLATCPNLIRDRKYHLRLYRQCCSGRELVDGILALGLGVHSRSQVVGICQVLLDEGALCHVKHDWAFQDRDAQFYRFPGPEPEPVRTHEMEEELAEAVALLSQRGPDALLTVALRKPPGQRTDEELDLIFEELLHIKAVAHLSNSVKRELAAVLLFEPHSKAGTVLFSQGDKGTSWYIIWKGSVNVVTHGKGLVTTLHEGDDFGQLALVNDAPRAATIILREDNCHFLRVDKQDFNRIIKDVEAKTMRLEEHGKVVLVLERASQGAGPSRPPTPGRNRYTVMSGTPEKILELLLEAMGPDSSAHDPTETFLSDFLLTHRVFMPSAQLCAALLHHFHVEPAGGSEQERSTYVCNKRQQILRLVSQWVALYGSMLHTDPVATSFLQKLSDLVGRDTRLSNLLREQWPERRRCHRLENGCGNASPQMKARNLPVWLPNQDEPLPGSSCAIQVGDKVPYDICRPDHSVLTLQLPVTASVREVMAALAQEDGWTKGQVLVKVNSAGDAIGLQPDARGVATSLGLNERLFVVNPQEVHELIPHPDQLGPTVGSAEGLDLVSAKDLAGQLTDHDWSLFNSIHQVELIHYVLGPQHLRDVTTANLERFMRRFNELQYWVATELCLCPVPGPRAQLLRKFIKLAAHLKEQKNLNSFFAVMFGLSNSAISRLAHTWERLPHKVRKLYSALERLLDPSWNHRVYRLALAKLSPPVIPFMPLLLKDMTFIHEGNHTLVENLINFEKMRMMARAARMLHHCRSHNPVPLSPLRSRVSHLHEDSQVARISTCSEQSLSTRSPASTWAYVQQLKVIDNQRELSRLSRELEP
Procedure, shortened: (§1)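 Rap1B–BODIPY-GDP (250 nM) with 50 uM GDP; compounds pin-transferred to 9.74 nM–152 uM final (activator) or from 7.32 nM upwards (inhibitor). Fluorescence Ex/Em 480/540 nm read at 5 and 30 min, then after adding cAMP or buffer, at room temperature.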

[5] = target: Rap guanine nucleotide exchange factor 3 (Homo sapiens) (UniProt O95398); assay: Counterscreen qHTS for agonist of cAMP-regulated guanine nucleotide exchange factor 3 (EPAC1) (AID 1645889); note: nearly all actives have a fitted effect of over 40% in size
Procedure, shortened: as §1

[6] = qHTS for differential inhibitors of proliferation of Plasmodium falciparum line 7G8 (AID 1815);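 note: parasite growth measured after three days of incubation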; note: potency is the fitted concentration of half-maximal effect
[7] = qHTS for differential inhibitors of proliferation of Plasmodium falciparum line GB4 (AID 1816); conditions: Potency: Plasmodium falciparum GB4 proliferation inhibition;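 note: parasite growth measured after 72 h incubation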; note: potency is the fitted concentration of half-maximal effect
[8] = qHTS for differential inhibitors of proliferation of Plasmodium falciparum line D10 (AID 1877);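 note: parasites grown with compound for 72 h before DNA staining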; note: potency is the fitted concentration of half-maximal effect
[9] = target: Ferritin light chain (Equus caballus) (UniProt P02791); assay: qHTS Validation Assay for Identification of Novel General Anesthetics (AID 2323)
Sequence of Ferritin light chain (Equus caballus) (P02791 2-175 limits assumed): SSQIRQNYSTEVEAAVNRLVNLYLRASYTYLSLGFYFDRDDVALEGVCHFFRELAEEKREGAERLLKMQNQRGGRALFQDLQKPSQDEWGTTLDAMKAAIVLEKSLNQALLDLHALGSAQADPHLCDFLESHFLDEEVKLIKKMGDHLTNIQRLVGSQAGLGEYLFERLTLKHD
Procedure, shortened: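 Normalized fluorescence response, scaled between free 1-AMA and 1-AMA/apoferritin complex, fitted to a four-parameter Hill equation for concentration-effect values. Binding mix: 10 uM horse-spleen apoferritin, 50% saturated 1-AMA in PBS; read 380/535 nm after 10 min.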

[10] = Quantitative high throughput screen for delayed death inhibitors of the malarial parasite plastid, 96 hour incubation (AID 488745); note: nearly all actives have a fitted effect of over 70% in size; note: potency is the fitted concentration of half-maximal effect;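 for activity change, negative = inhibition: luciferase-expressing P. falciparum in erythrocytes at 2% hematocrit and 0.1% parasitemia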
Procedure, shortened: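 Readout is firefly luciferase luminescence from an integrated reporter in P. falciparum; lower signal marks inhibited growth. Cultures at 2% hematocrit and 0.1% parasitemia were treated with compound across two generations (96 h, 37 C, 5% CO2).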

[11] = Quantitative high throughput screen for delayed death inhibitors of the malarial parasite plastid, 48 hour incubation (AID 488752); note: nearly all actives have a fitted effect of over 65% in size; note: potency is the fitted concentration of half-maximal effect
Procedure, shortened: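 First, compound was pinned into RPMI 1640 medium containing 0.5% Albumax. Next, reporter-parasite-infected erythrocytes were added to 2% hematocrit and 0.1% parasitemia. After 48 h at 37 C under 5% CO2, luciferase detection reagent was added and luminescence read.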

[12] = Validation screen for small molecules that induce DNA re-replication in SW480 colon adenocarcinoma cells (AID 504364)
Procedure, shortened: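 Image-based qHTS: compounds were incubated with SW480 cells for 48 hr, nuclei stained with Hoechst, and per-nucleus fluorescence intensity scanned to flag cells with excess DNA content.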

[13] = target: RecQ-like DNA helicase BLM (Homo sapiens) (UniProt P54132); assay: qHTS Validation Assay for Inhibitors of Bloom's syndrome helicase (BLM) (AID 2364)
Sequence of RecQ-like DNA helicase BLM (Homo sapiens) (P54132 whole entry, looked up): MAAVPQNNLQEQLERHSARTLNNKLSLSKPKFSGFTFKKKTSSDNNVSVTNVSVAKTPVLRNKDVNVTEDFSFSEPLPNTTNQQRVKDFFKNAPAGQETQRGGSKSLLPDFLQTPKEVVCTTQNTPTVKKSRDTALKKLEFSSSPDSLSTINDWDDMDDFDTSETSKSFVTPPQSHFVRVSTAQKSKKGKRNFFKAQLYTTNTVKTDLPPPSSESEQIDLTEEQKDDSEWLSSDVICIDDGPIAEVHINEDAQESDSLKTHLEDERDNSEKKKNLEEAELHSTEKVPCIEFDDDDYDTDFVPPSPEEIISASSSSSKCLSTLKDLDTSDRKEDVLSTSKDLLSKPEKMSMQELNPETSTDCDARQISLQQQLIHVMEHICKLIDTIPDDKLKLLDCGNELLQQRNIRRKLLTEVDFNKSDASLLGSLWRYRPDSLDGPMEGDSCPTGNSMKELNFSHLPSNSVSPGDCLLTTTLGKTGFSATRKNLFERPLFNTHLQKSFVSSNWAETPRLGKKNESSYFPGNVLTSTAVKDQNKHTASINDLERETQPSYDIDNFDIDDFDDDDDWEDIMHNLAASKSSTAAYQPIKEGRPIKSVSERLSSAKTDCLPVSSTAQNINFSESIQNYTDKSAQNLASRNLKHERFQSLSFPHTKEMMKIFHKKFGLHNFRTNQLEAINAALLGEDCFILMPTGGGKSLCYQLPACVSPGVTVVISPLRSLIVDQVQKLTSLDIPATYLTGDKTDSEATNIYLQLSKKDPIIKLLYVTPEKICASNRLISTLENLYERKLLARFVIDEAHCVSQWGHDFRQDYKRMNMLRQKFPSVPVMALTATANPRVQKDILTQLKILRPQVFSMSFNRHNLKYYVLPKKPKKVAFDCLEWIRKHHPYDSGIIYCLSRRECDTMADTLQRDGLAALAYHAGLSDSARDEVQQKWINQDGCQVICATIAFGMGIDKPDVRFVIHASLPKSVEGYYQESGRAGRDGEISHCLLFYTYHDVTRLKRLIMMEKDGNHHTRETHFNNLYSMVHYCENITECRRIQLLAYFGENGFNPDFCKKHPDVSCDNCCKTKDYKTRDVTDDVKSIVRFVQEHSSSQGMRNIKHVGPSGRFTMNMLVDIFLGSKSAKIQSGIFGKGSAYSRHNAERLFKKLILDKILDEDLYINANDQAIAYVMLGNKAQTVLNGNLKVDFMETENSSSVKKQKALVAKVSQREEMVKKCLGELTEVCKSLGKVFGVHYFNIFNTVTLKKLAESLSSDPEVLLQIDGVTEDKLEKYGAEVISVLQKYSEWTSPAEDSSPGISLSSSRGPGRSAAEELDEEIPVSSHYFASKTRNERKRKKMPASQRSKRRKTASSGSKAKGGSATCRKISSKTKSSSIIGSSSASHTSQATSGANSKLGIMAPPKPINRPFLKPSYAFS
Procedure, shortened: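 50 nM BLM preincubated 15 min at room temperature with compound in pH 8.0 Tris buffer containing 2.5 ug/ml poly(dI-dC); started with 200 nM TAMRA/BHQ-2 forked duplex and 2 mM ATP (final). Unwinding read as TAMRA fluorescence increase, two reads 2 h apart.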

[14] = target: Thyrotropin receptor (Homo sapiens) (UniProt P16473); assay: qHTS Assay for Antagonists of the Thyroid Stimulating Hormone Receptor (AID 488980)
Sequence of Thyrotropin receptor (Homo sapiens) (P16473 whole entry, looked up): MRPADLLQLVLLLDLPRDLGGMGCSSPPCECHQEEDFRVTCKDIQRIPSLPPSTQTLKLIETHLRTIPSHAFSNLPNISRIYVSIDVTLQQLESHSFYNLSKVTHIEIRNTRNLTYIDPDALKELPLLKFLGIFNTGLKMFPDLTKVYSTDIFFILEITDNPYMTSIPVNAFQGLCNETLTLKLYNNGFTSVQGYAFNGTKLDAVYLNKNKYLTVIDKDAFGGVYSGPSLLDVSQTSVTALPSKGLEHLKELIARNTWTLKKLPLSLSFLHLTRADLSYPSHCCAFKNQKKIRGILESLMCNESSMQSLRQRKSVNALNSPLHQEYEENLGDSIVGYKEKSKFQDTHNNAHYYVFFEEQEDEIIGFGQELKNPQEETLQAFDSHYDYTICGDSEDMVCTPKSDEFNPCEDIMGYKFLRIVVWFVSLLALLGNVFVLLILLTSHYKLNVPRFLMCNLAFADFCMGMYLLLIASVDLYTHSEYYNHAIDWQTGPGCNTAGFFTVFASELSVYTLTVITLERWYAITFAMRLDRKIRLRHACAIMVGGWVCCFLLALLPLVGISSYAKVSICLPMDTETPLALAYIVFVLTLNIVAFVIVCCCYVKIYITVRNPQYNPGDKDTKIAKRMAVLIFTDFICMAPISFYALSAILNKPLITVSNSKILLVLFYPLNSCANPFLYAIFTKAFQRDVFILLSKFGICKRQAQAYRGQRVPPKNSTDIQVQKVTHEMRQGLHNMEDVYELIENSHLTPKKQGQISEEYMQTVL
Procedure, shortened: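 Inhibition of TSH-stimulated cAMP accumulation was quantified by homogeneous time-resolved FRET in TSHR-transfected HEK293 cells. Agonist: TSH, 4 nM final (EC80).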

[15] = qHTS Assay for Modulators of Human Peripheral Myelin Protein 22 (PMP22) Expression/Activity (AID 1967; active = well fitted curve in the direction sought with a large enough effect in the signal ratio; the % refers to the signal ratio)
Procedure, shortened: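 Engineered MSC80 cells, Pmp22-promoter green and EF-alpha red luciferase reporters; 24h compound treatment at 37 °C. Concentration-response fits on green, red and ratio signals, each overlap-corrected, with %Activity normalized to untreated wells.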

[16] = NCATS anti-infectives library activity on HEK293 viability as a counter-qHTS vs the C. elegans viability qHTS (AID 1745854);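 note: HEK293 cells exposed to compounds for 24 hr before the viability read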
Procedure, shortened: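 Counter-screen for cytotoxicity: HEK293, 24 hr, 37C, compounds up to 41.7 uM final (a dilution series, 1:5). Readout CellTiter-Glo luminescence, 10 min RT. Digitonin control, […] uM final.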

[17] = target: ATP-dependent 6-phosphofructokinase (Trypanosoma brucei brucei) (UniProt O15648); assay: qHTS Assay to Find Inhibitors of T. brucei phosphofructokinase: hit validation (AID 492961);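 note: luminescence reports ADP formed as PFK phosphorylates fructose-6-phosphate with ATP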
Sequence of ATP-dependent 6-phosphofructokinase (Trypanosoma brucei brucei) (O15648 whole entry, looked up): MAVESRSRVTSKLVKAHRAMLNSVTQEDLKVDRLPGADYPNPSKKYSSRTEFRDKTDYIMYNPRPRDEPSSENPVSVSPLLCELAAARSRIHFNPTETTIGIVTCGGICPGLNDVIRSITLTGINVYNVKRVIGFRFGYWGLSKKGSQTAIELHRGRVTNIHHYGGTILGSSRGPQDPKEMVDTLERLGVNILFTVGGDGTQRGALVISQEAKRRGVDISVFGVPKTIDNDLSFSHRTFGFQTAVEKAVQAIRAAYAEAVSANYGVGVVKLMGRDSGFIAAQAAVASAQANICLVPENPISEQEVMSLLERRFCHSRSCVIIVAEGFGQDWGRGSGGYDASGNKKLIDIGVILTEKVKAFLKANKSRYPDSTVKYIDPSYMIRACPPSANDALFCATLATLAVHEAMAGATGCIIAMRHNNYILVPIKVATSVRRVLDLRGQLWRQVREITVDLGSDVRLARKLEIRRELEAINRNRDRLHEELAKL
Procedure, shortened: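 Compounds titrated; %activity normalized to 0x and 1x enzyme controls, curve-fitted. Readout: ADP-Glo luminescence after 45 min room-temperature reaction of 1.25 nM PFK, 0.1 mM ATP, 0.5 mM F6P, pH 8.0.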

[18] = NCATS anti-infectives library activity on the primary C. elegans qHTS viability assay (AID 1745855; calls by dose curve; note: potency is the fitted concentration of half-maximal effect); conditions: C. elegans worm area imaging, day 7
Procedure, shortened: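 GFP read-out by 488 nm laser cytometry at day 0, 3 and 7, gated on object perimeter, area and peak intensity, scored viability of PE254-GFP-FLuc worms exposed to compound in S medium with bacterial capsules at 21 °C.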

[19] = qHTS profiling for inhibitors of Plasmodium falciparum proliferation (AID 504749); note: potency is the fitted concentration of half-maximal effect; nearly all actives have a fitted effect of over 60% in size; conditions: P. falciparum in erythrocytes, SYBR Green DNA, 72 h
Procedure, shortened: (§2)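 Each compound contacts P. falciparum-infected red blood cells for 72 h at 37 C; lysis buffer (Tris, EDTA, saponin, Triton X, SYBR Green I) is added and fluorescence measured next morning; values normalized to controls.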

DFO2036 = assay: as above; conditions: P. falciparum in erythrocytes, SYBR Green DNA, 72 h; series mostly up to 12.8 µM
Procedure, shortened: as §2

CC(C)CN1CCCC2(CCN(C(=O)c3ccco3)CC2)C1
outcome [1]: inactive

NC(Cc1ccc(O)c(O)c1)C(=O)O (stereo not drawn)
Potency [2]: inactive
Potency [3]: inactive

COc1c(-c2ccc(O)c(O)c2)oc2cc(O)cc(O)c2c1=O
outcome [4]: inactive

COc1ccc(-c2cc(=O)c3c(OC)c(OC)c(OC)c(OC)c3o2)cc1
activity change, negative = inhibition [4]: -8.95% [at 30.8 µM]
outcome [5]: inactive

CCCC1O[C@@H]2C[C@H]3[C@@H]4CCC5=CC(=O)C=C[C@]5(C)C4[C@@H](O)C[C@]3(C)[C@]2(C(=O)CO)O1 (stereo partly drawn)
Potency [6]: 2.24 µM (active)
Potency [7]: 3.16 µM (active)
Potency [8]: 11.2 µM (active)
outcome [9]: inactive
Potency [10]: 2.94 µM (active)
Potency [11]: 10.4 µM (active)
outcome [12]: inactive

CN1CCc2c(cc(O)c(O)c2Cl)C(c2cccc(Cl)c2)C1 (stereo not drawn)
Potency [6]: 5.01 µM (active)
Potency [7]: 5.01 µM (active)
Potency [8]: 10 µM (active)
outcome [13]: inactive
Potency [10]: 18.5 µM (active)
outcome [14]: inactive
outcome [12]: inactive

COc1ccc2c(c1OC)C(=O)OC2C1c2c(cc3c(c2OC)OCO3)CCN1C (stereo not drawn)
outcome [9]: inactive
outcome [14]: inactive

Nc1ncnc2c1nc(Br)n2C1O[C@H]2COP(=O)(O)O[C@@H]2C1O (stereo partly drawn)
Potency [7]: 12.6 µM (active)
outcome [9]: inactive
outcome [13]: inactive
Potency [11]: inactive
outcome [14]: inactive
outcome [12]: inactive

CC#C[C@]1(O)CC[C@H]2C3CCC4=CC(=O)CCC4=C3[C@@H](c3ccc(N(C)C)cc3)C[C@@]21C (stereo partly drawn)
Potency [6]: 3.98 µM (active)
Potency [7]: 11.2 µM (active)
Potency [8]: 10 µM (active)
Potency [10]: 11.7 µM (active)
outcome [14]: inactive

CN(C)CCCO[C@H]1C([C@H](O)CO)O[C@@H]2OC(C)(C)O[C@@H]21 (stereo partly drawn)
Potency [6]: inactive
Potency [7]: inactive
Potency [8]: inactive
outcome [15]: inactive
outcome [9]: inactive
outcome [13]: inactive
Potency [10]: inactive
Potency [11]: inactive
outcome [12]: inactive

COc1ccc(/C=C/C(=O)O)cc1OC
outcome [16]: inactive

Cc1cc(/C=C\c2ccc3cc(N(C)C)ccc3[n+]2C)c(C)n1-c1ccccc1
outcome [17]: inactive
Potency [18]: 29 µM (active)
Potency ([19]; parasite line A): 1.58 µM (active)
Potency ([19]; parasite line B): 1.58 µM (active)
Potency (DFO2036): 1.78 µM (active)

COc1ccc(-c2cc(=O)c3c(OC)c(OC)c(OC)c(OC)c3o2)cc1OC
outcome [16]: inactive

Nc1ncnc2c1ncn2[C@@H]1O[C@H](COP(=O)(O)OP(=O)(O)OP(=O)(O)OP(=O)(O)OC[C@@H]2O[C@H](n3cnc4c(N)ncnc43)[C@@H](O)[C@@H]2O)[C@H](O)[C@H]1O
outcome [15]: inactive
outcome [9]: inactive
outcome [13]: inactive
Potency [10]: inactive
Potency [11]: inactive
outcome [14]: inactive
outcome [12]: inactive

CC(C)=CCC/C(C)=C/CC/C(C)=C/CC/C(C)=C/CC/C(C)=C/CC/C(C)=C/CC/C(C)=C/CC/C(C)=C/CC/C(C)=C/CO
outcome [16]: inactive

CNC(=O)[C@H]1O[C@@H](n2cnc3c(N)ncnc32)[C@H](O)[C@H]1O
Potency [6]: inactive
Potency [7]: inactive
Potency [8]: inactive
outcome [15]: inactive
outcome [9]: inactive
Potency [10]: inactive
Potency [11]: inactive
outcome [14]: inactive
outcome [12]: inactive

COc1cc2c3cc1Oc1c(OC)c(OC)cc4c1[C@@H](Cc1ccc(O)c(c1)Oc1ccc(cc1)C[C@@H]3N(C)CC2)N(C)CC4
outcome [16]: inactive

C[C@@H](Oc1ccc(Oc2cnc3ccc(Cl)cc3n2)cc1)C(=O)O
Potency [8]: inactive
outcome [13]: inactive
Potency [10]: inactive
Potency [11]: inactive
outcome [14]: inactive

C[n+]1cccc(C(=O)[O-])c1
outcome [16]: inactive
